Results taken from article PMC4552634, “A New Set of Chemical Starting Points with Plasmodium falciparum Transmission-Blocking Potential for Antimalarial Drug Discovery” (PLoS ONE, 2015).
Out of some 13,000 compounds screened, about 3,200 (25%) showed an effect of 50% or more. The list shows a part of the results.

test system: P. falciparum stage V gametocytes; parameters: BacTiter-Glo ATP luminescence viability of purified stage V gametocytes in 384-well plates, per cent inhibition versus DMSO; conditions: 48 h, 5 µM; inhibitor

Going from `CCCN1CCN(c2cc(NCC)c3c4c(onc24)-c2ccccc2C3=O)CC1` [TCMDC-123898] to `CN1CCN(c2ccnc3ccc(NC(=O)Nc4ccc5ccccc5c4)cc23)CC1` [TCMDC-139343], the “% Inhibition” value rises from -28.72% to -1.403%.

Compared with `c1cc(COc2ccc(C3=NCCN3)cc2)nc(COc2ccc(C3=NCCN3)cc2)c1` [TCMDC-137805], `Cc1cccc2[nH]c(-c3ccc(-c4cccc(NC(=O)c5ccncc5)c4)cc3)nc12` [TCMDC-136958] is higher in “% Inhibition” value: -1.887% for the first, 22.27% for the second.

Compared with `Cc1cccc2[nH]c(-c3cccc(-c4cccc(NC(=O)c5cnc[nH]5)c4)c3)nc12` [TCMDC-136936], `Cc1cccc2[nH]c(-c3cccc(-c4ccc(NC(=O)c5cnc[nH]5)cc4)c3)nc12` [TCMDC-136937] is higher in “% Inhibition” value: -12.17% for the first, 92.2% for the second.

First: Cc1cccc2[nH]c(-c3cccc(-c4ccc(NC(=O)NC(C)C)cc4)c3)nc12 [TCMDC-133251]
Second: Cc1cccc2[nH]c(-c3cccc(-c4ccc(NC(=O)c5ccoc5)cc4)c3)nc12 [TCMDC-136847]
The “% Inhibition” value of the first is lower: -14.46% for the first, 83.68% for the second.

Compared with `Cc1cccc2[nH]c(-c3cccc(-c4ccc(NC(=O)c5ccncc5)cc4)c3)nc12` [TCMDC-136966], `Cc1cccc2[nH]c(-c3cccc(-c4cccc(NC(=O)c5ccncc5)c4)c3)nc12` [TCMDC-136965] is lower in “% Inhibition” value: 61.29% for the first, -36.15% for the second.

First: Cc1cccc2[nH]c(-c3cccc(-c4ccc(NC(=O)c5ccc(=O)[nH]n5)cc4)c3)nc12 [TCMDC-137034]
Second: Cc1cccc2[nH]c(-c3cccc(-c4cccc(NC(=O)c5ccoc5)c4)c3)nc12 [TCMDC-136846]
The “% Inhibition” value of the first is lower: -23.81% for the first, 20.35% for the second.

Compared with `O=C(Nc1ccc(-c2ccc(-c3nc4ccccc4[nH]3)s2)cc1)c1ccncc1` [TCMDC-136954], `CC(=O)Nc1ccc(CN(Cc2ccc(F)cc2)Cc2cccc(Oc3ccccc3)c2)cc1` [TCMDC-140033] is lower in “% Inhibition” value: 11.16% for the first, -16.62% for the second.

Going from `COc1cc(-c2ccc3c(-c4ccc(C(=O)N5CCN(C)CC5)cc4)[nH]nc3n2)cc(OC)c1OC` [TCMDC-124890] to `COc1ccc(CC(=O)NC(CCCN2CCC(c3ccccc3)CC2)c2ccc(Cl)c(Cl)c2)cc1OC` (stereo not drawn) [TCMDC-141901], the “% Inhibition” value falls from 40.62% to -2.836%.

First: COCCCNc1sc(S(=O)(=O)c2ccccc2)nc1S(=O)(=O)c1ccc(Cl)cc1 [TCMDC-124764]
Second: COc1ccc(F)cc1-c1ccccc1CNC(=O)CN(C)S(=O)(=O)c1cc(C)cc(Cl)c1C [TCMDC-132302]
The “% Inhibition” value of the first is lower: -6.212% for the first, 82.24% for the second.

Going from `Cc1ccccc1NC(=O)C1CSCN1C(=O)OCc1ccccc1` (stereo not drawn) [TCMDC-125742] to `O=C(Nc1cccc(CN2CCN(Cc3cccc(O)c3)CC2)c1)c1cc2ccccc2s1` [TCMDC-134623], the “% Inhibition” value rises from -21.88% to -8.756%.

Going from `COc1ccc(C(=O)NCc2ccccc2-c2ccc(C(C)(C)C)cc2)cc1O` [TCMDC-136716] to `COc1ccc(F)cc1-c1ccccc1CNC(=O)c1cnn(-c2ccc([N+](=O)[O-])cc2)c1C(F)(F)F` [TCMDC-136460], the “% Inhibition” value falls from -20.55% to -26.92%.

Going from `CCCCCC(C)N=C(Nc1ccc([N+](=O)[O-])cc1O)Nc1ccccc1Br` (stereo not drawn) [TCMDC-140073] to `O=C(N/C=N/c1cc([N+](=O)[O-])c(-c2cccnc2)n1-c1ccc(O)cc1)c1ccccc1` [TCMDC-125227], the “% Inhibition” value rises from -48.06% to -2.82%.

First: CCOC(=O)C1=C(C)N=c2sc(=Cc3cc(Cl)ccc3O)c(=O)n2C1c1ccc(OC)cc1 (stereo not drawn) [TCMDC-124112]
Second: CCOC(=O)C1=C(C)N=c2sc(=Cc3cc(Cl)ccc3O)c(=O)n2C1c1ccc2c(c1)OCO2 (stereo not drawn) [TCMDC-124113]
The “% Inhibition” value of the first is lower: -5.89% for the first, 66.04% for the second.

First: CCOC(=O)C1=C(C)N=c2sc(=Cc3cc(Cl)ccc3O)c(=O)n2C1c1cc(OC)c(OC)cc1Br (stereo not drawn) [TCMDC-124116]
Second: CCc1cc2c(=O)c(-c3nc(C)cs3)c([C@H](N)Cc3ccc(O)cc3)oc2cc1O [TCMDC-124111]
The “% Inhibition” value of the first is higher: 34.65% for the first, 0.6377% for the second.

Compared with `NC(=O)c1cccc(Nc2nccc(Nc3ccc(Oc4c(Cl)cccc4Cl)c(Cl)c3)n2)c1` [TCMDC-138594], `CN=C(NC)c1cccc(NC(=O)C=Cc2ccc(C=CC(=O)Nc3cccc(C(=NC)NC)c3)cc2)c1` [TCMDC-137213] is higher in “% Inhibition” value: -30.34% for the first, 18.83% for the second.

Compared with `N#Cc1cccc(C(O)CN(Cc2ccccc2)Cc2ccccc2)c1` (stereo not drawn) [TCMDC-131250], `N#Cc1ccc2[nH]cc(C(=O)CCCCCN(Cc3ccccc3)Cc3ccccc3)c2c1` [TCMDC-131257] is lower in “% Inhibition” value: 62.4% for the first, 33.92% for the second.

First: OC(CN(Cc1ccccc1)Cc1ccccc1)Cn1c2ccc(Cl)cc2c2cc(Cl)ccc21 (stereo not drawn) [TCMDC-125720]
Second: CCc1c[nH]c2c(N(c3ccccc3)S(C)(=O)=O)cc(C(=O)N[C@@H](Cc3ccccc3)[C@H](O)CNCc3cccc(C(F)(F)F)c3)cc12 [TCMDC-135318]
The “% Inhibition” value of the first is lower: 14.45% for the first, 91.8% for the second.

Going from `Cc1cc(C(F)(F)F)cc(-n2ncc(-c3ccc(C(=O)NCCNCc4ccccc4)cc3)c2N)n1` [TCMDC-136659] to `CS(=O)(=O)N(c1cccc(F)c1)c1cc(C(=O)N[C@@H](Cc2ccccc2)[C@H](O)CNCc2cccc(C(F)(F)F)c2)cc(N2CCCC2=O)c1` [TCMDC-138921], the “% Inhibition” value rises from -53.07% to -9.659%.

First: CCc1c[nH]c2c(N(c3ccccc3)S(C)(=O)=O)cc(C(=O)N[C@@H](Cc3ccccc3)[C@H](O)CNC(C)(C)CCCC(C)C)cc12 [TCMDC-135319]
Second: CCNc1cc(C(=O)N[C@@H](Cc2ccccc2)[C@H](O)CNC(C)(C)CCCC(C)C)cc(N2CCCC2=O)c1 [TCMDC-138889]
The “% Inhibition” value of the first is higher: 124.7% for the first, 7.674% for the second.

Compared with `CS(=O)(=O)N(c1ccc(F)cc1)c1cc(C(=O)N[C@@H](Cc2ccccc2)[C@H](O)CNCc2cccc(C(F)(F)F)c2)cc(N2CCCC2=O)c1` [TCMDC-138920], `O=S(=O)(c1ccc(Oc2ccccc2)cc1)N(CCC(O)(C(F)(F)F)C(F)(F)F)Cc1cccc(O)c1` [TCMDC-133480] is higher in “% Inhibition” value: -15.57% for the first, 74.25% for the second.

Going from `COC(=O)c1cccc(CN(CCC(O)(C(F)(F)F)C(F)(F)F)C(=O)CC2CCCC2)c1` [TCMDC-133482] to `O=S(=O)(c1cc(Cl)sc1Cl)N(CCC(O)(C(F)(F)F)C(F)(F)F)Cc1cccc(O)c1` [TCMDC-133476], the “% Inhibition” value falls from 48.89% to 47.79%.

First: O=S(=O)(c1cc2ccccc2s1)N(CCC(O)(C(F)(F)F)C(F)(F)F)Cc1cccc(O)c1 [TCMDC-133477]
Second: O=S(=O)(c1csc2ccccc12)N(CCC(O)(C(F)(F)F)C(F)(F)F)Cc1cccc(O)c1 [TCMDC-133478]
The “% Inhibition” value of the first is higher: 95.75% for the first, 82.79% for the second.

For `O=S(=O)(c1cccc(Cl)c1F)N(CCC(O)(C(F)(F)F)C(F)(F)F)Cc1cccc(O)c1` [TCMDC-133479], the “% Inhibition” value was 57.98%.
